Screening results from PubChem BioAssay.
RORg inh: blocks mouse ROR gamma transcriptional activity; P51450; Drosophila S2 Gal4-RORgamma UAS-luciferase reporter, 20 h; Potency, µM (doses to about 53.6 µM), for the others: at the top dose activity change, negative = inhibition, hits mostly inhibitors; hit rate 5.4% among 310,000; AID 2551; note: potency is the fitted concentration of half-maximal effect; % is set by controls: 0 for no effect and ±100 for the full control effect; nearly all actives have a fitted effect of over 60% in size
Target sequence (P51450 whole entry, looked up, the tested form may be a part): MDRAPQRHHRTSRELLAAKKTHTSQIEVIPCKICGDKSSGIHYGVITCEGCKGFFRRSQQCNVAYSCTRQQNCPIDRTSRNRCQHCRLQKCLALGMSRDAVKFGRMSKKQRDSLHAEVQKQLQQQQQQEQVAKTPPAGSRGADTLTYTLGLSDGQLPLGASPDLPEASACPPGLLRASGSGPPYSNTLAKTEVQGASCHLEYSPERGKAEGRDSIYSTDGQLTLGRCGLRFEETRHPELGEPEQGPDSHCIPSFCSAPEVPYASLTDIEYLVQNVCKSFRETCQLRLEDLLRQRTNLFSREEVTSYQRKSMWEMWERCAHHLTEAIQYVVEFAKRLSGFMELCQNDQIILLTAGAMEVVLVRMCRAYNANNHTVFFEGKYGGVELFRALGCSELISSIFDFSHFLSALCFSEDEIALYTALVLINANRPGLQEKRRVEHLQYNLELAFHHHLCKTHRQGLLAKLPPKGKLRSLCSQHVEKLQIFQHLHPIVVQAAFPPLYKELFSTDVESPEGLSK
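ROR gamma transcriptional activity was tracked as Gal4-UAS luciferase output in stably transfected Drosophila Schneider cells, with compound added 1 hr before 700 uM copper sulfate induction and a 20 hr ambient-temperature incubation.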
VP16 counter: counter-screen for ROR gamma inhibitors: Gal4-VP16 reporter. Drosophila S2 Gal4-VP16 UAS-luciferase, luminescence, 20 h. Potency, µM (doses to about 53.6 µM), for inactives: top-dose activity, negative = inhibition, usual class: inhibitors. hit rate 3.5% among 310,000;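 note: Gal4-VP16 expression switched on by copper sulfate through the metallothionein promoter; potency is the fitted concentration of half-maximal effect; % is set by controls: 0 for no effect and ±100 for the full control effect; nearly all actives have a fitted effect of over 50% in size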
Giardia kill: kills Giardia lamblia | Giardia lamblia trophozoite viability | activity change, % at 7.66 µM, hits read low | hit rate 0.15% among 340,000 | AID 540267; in the data active = activity change below about -80%; inconclusive = between about -30% and that limit;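 note: parasites exposed to compound for two days anaerobically before the ATP read; % is set by controls: 0 for no effect and ±100 for the full control effect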
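Each well holds 100 Giardia trophozoites and compound. After two days (48 hrs) at 37 deg C in anaerobic conditions, ATP is quantified by luminescence.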
ELG1 repair inh: ELG1-dependent DNA repair inhibition. HEK293T ELG1-luciferase reporter, luminescence, 16 h; DNA damage induced by 5-fluorouridine. Potency, µM (doses to about 46.1 µM), inactives show top-dose activity change, negative = inhibition, actives largely listed as inhibitors. hit rate 2.3% among 330,000; note: potency is the fitted concentration of half-maximal effect; % is set by controls: 0 for no effect and ±100 for the full control effect; nearly all actives have a fitted effect of over 55% in size
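Step one: seed 2,000 cells per well. Step two: pin-transfer compound or DMSO alongside 5-fluorouridine. Step three: incubate 16 hr, 37 °C, 5% CO2. Step four: add ONE-Glo, wait 30 min, read luminescence.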
p53 reactivation: re-activators of mutant p53 | H1299 p53-A138V BP100-luciferase reporter, luminescence, 24 h | Potency, µM (doses to about 92.2 µM), inactives show at the top dose activity change, positive = activation, actives largely listed as activators | hit rate 0.063% among 320,000 | AID 504706; note: potency is the fitted concentration of half-maximal effect; % of control where 0% means no effect; nearly all actives have a fitted effect of over 45% in size
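H1299 (p53-null), stable ts p53-A138V + BP100-Luc; 1000 cells/well, Opti-MEM/10% FBS; cpd 4 pt, 1:5; 24 h, 37 deg C, 5% CO2; detection reagent 10 min RT; luminescence.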
BRCA1 expr act: activators of BRCA1 expression | MCF7-BRCA1-FFLuc reporter, luminescence, 48 h; response scale: scaled: vehicle 0%, 10 µM genistein 100% | Potency, µM (highest dose often 46.1 µM), without a hit: at the highest dose activation, usual class: activators | hit rate 1.1% among 380,000; note: potency is the fitted concentration of half-maximal effect; nearly all actives have a fitted effect of over 80% in size
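MCF7 cells carrying a BRCA1-firefly luciferase reporter (2000 cells/well, phenol-red free MEM) were attached for 2 h at 37 °C, then given compounds for 48 h. Luminescence was read 15 min after luciferase reagent; activity normalized to genistein (10 microM) and DMSO.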
Starred values were filed as active, the others as inactive; ? = inconclusive; nt = no result given; [ ] = dose if it differs, or a comment. Most compounds without a hit are left out; they make up all but 7.6% or so of the library. Unless noted, calls come from the whole dose curve; as a rule, active = well fitted curve in the direction sought with a large enough effect; inconclusive = small, poorly fitted or top-dose-only effect, or another doubt; inactive = no such curve, though single readings can be large; an effect the other way counts as inactive or inconclusive.

SMILES	RORg inh	VP16 counter	Giardia kill	ELG1 repair inh	p53 reactivation	BRCA1 expr act
COc1ccccc1CNC(=O)c1ccc2nc3[nH]c4ccccc4c3nc2c1	26%	?	-15	?	-42%	-80%
Cc1ccc(S(=O)(=O)N(C(=O)c2ccncc2)c2ccc(OC(=O)c3ccncc3)c3ccccc23)cc1	13µM*	?	-7	18µM*	-26%	-17%
Cc1ccc(C)c(NC(=S)Nc2ncccc2C)c1	3.5µM*	?	-9	?	4%	7.9µM*
COc1cccc(CN2CCNC(=O)C2CC(=O)NC2CCOCC2)c1OC (configuration not stated)	-19%	3%	-23	9%	6%	-12%
Cc1cc(C)c(S(=O)(=O)Nc2cccc3cccnc23)c(C)c1	0.089µM*	0.32µM*	-10	nt	nt	-51%
Cc1ccc(N(C)S(=O)(=O)c2nnc(NC(=O)c3ccco3)s2)cc1	30%	-7%	-11	-3%	-1%	-14%
C=CCC[C@@H](Cc1ccc(F)cc1)C(=O)OC[C@@H]1CCCN1C(=O)[C@@H](CC=C)CC(=O)N(CCO)Cc1ccccc1	nt	nt	-12	?	-3%	-60%
O=C(CCN1C(=O)S/C(=C\c2cccs2)C1=O)NC1=NCCS1	?	18µM*	-3	16%	11%	2%
Cc1cc(NC(=O)c2ccc([N+](=O)[O-])cc2Cl)no1	-22%	4%	-24	?	?	105%
O=C(NC(=S)Nc1ccccc1N1CCCC1)c1cccs1	4.5µM*	16µM*	19	10%	8%	-37%
COc1ccc(C(=O)CN2C(=O)c3ccccc3C2=O)c(OC)c1	12%	-8%	3	?	0%	54%
CCOC(=O)c1cnn(Cc2ccc(C)cc2)c1N	24%	-8%	13	-1%	1%	89%
CNC(=O)N(O)C1N(/N=C/c2ccc(N(C)C)cc2)C(=S)SC1(C)C (configuration not stated)	10%	7%	-1	0%	1%	51%
O=C(COc1ccc(Cl)cc1Cl)c1ccc[nH]1	-5%	6%	1	?	?	10µM*
O=C(Nc1nnc(C2CC2)s1)C1Cc2ccccc2CN1S(=O)(=O)c1ccccc1F (configuration not stated)	8.9µM*	?	-10	?	15%	?
O=C(NCCN1CCOCC1)Nc1ccc(Cl)cc1Cl	1%	5%	-4	?	1%	36%
COc1ccc(OC)c(CNn2c(-c3cccc(C)c3)nc3ccccc3c2=O)c1	7%	-5%	-24	18µM*	-7%	5%
Cc1cc2c(cc1C)N(Cc1ccc(Cl)cc1)C1=NCCCN12	nt	nt	-21	nt	nt	-74%
COC(=O)N/N=C/c1cn(Cc2ccccc2F)c2ccccc12	29%	-2%	14	21µM*	-3%	-60%
CC1(C)CC(=O)c2sc(NS(=O)(=O)c3cc(Cl)ccc3Cl)nc2C1	-1%	-13%	-10	-4%	-2%	-3%
Oc1ccccc1Nc1nc(NCc2ccccc2)c2ccccc2n1	?	22µM*	3	?	2%	-64%
CC(NC(=S)NC(=O)c1ccccc1)c1ccccc1 (configuration not stated)	nt	nt	-19	nt	nt	4%
O=c1c2ccccc2[nH]c2ccccc12	?	20µM*	7	-14%	5%	31%
O=S(=O)(Nc1ccc(O)c2ccccc12)c1ccc(Br)cc1	-36%	-20%	nt	23µM*	-8%	nt
c1ccc(-c2nc(NCc3ccco3)c3ccccc3n2)nc1	1.3µM*	2.8µM*	-7	7.3µM*	-37%	-76%
SMILES	RORg inh	VP16 counter	Giardia kill	ELG1 repair inh	p53 reactivation	BRCA1 expr act
O=c1cc(/C=C/c2ccccc2)oc2c1ccc1ccccc12	-10%	?	9	18µM*	-2%	-57%
O=C(CSc1cccc[n+]1[O-])C12CC3CC(CC(C3)C1)C2	-82%	?	20	8%	1%	31%
C[C@H](CO)N1C[C@H](C)[C@@H](CN(C)C(=O)c2ccc3ccn(C)c3c2)OCc2cnnn2CCCC1=O	nt	nt	nt	nt	nt	3%
CCc1ccc2nc(SCC(=O)N3CCCCC3)c(C#N)cc2c1	nt	nt	6	nt	nt	20%
CC(C)c1ccccc1-n1c(SCC(=O)c2ccc3c(c2)NC(=O)CO3)nc2ccccc2c1=O	2.8µM*	7%	-12	5.2µM*	-3%	-70%
Cc1ccc(-c2csc3nnc(SCC(=O)N4CCN(Cc5ccccc5)CC4)n23)cc1	-43%	-8%	29	5%	8%	0%
CCOC(=O)Cn1c(=O)cc(C)c2ccccc21	-9%	-15%[10 µM]	5	15%	-1%	-19%
COC(=O)c1ccc(Oc2ccc(C(C)(C)C)cc2)c([N+](=O)[O-])c1	?	-6%	-12	0%	8%	-11%
Cc1ccc(-c2ccnc(=S)[nH]2)cc1	2.8µM*	3.5µM*	3	-8%	11%	52%
COc1cccc(NC(=O)c2ncc(Cl)c(Cl)c2Cl)c1	4%	?	3	?	?	-21%
COc1ccc2nc(-c3cccc(N)c3)[nH]c2c1	?	13µM*	?	?	?	36%
CC(C)NC(=S)N1CCN(Cc2ccc3c(c2)OCO3)CC1	3%	1%	-2	6%	-2%	-1%
O=C(CCCN1C(=O)/C(=C\c2cccs2)SC1=S)Nc1ccc(O)cc1C(=O)O	5.6µM*	5.6µM*	4	?	-16%	33%
Cn1ccnc1SCC(=O)Nc1ccc2nc(SCC(=O)NC3CC3)sc2c1	25%	?	12	?	?	3.5µM*
COc1ccc(NC(=O)c2cc(F)cc(F)c2)cc1S(=O)(=O)N1CCCCC1	nt	nt	4	?	-8%	-41%
CC(=O)Nc1ccc(NC(=O)Cn2cnc(S(=O)(=O)N3CCOCC3)c2)cc1	-5%	6%	-7	9%	1%	0%
CCN(CC)S(=O)(=O)c1cccc(-c2nnc(SCCCC(=O)c3ccccc3)o2)c1	35%	12%	0	?	-15%	2%[1.84 µM]
COc1ccc2nc(NC(=O)C3CCN(C(=O)c4ccco4)CC3)sc2c1	?	20%	0	?	17%	13µM*
